Molecules are shown by their SMILES. Inconclusive results are not listed. Values without a mark were called inactive. Activity calls are given as the source filed them. The call rests on the fitted dose curve; in most records, active means well fitted cell-killing curve with a large enough effect; inconclusive means small, poorly fitted or top-dose-only effect; inactive means flat fitted curve, though single readings scatter.
Potency means the concentration at half of the fitted maximal effect.

The assay is described as follows: Quantitative highthroughput screen to assess conditional lethalithy of P12 Ichikawa cells grown in RPMI1640 with dialyzed fetal bovine serum (RPMI+ds) (AID 1963880). Further: nearly all actives have a fitted effect of over 35% in size. To be noted: ATP luminescence, 48 h; Potency: P12-Ichikawa viability; series mostly up to 45.8 µM; viability: at the top concentration. The source says: Assay Provider: Jason Cantor Ph.D.
Department of Biochemistry
University of Wisconsin-Madison, Madison, WI, USA
Chemical screening studies have identified drug sensitivities across hundreds of cancer cell lines but most putative therapeutics fail to translate. Discovery and development of drug candidates in models that more accurately reflect nutrient levels in human blood is a major challenge. Here we performed high-throughput screens in conventional versus Human Plasma-Like Medium (HPLM) to identify compounds that were "missed" when screening using the artificial culture condition. Sets of conditional anticancer compounds spanned phases of clinical development and included non-oncology drugs were assessed. […] We also traced conditional phenotypes for several chemotherapeutics to availability of HPLM-specific metabolites and confirmed others for compounds whose reported targets are encoded by nonessential genes. Our findings establish generalizable strategies for exploiting conditional lethality in HPLM to reveal therapeutic candidates and mechanisms of action in cancer cells.
Described herein are the results of each viability screens against three cell lines: NOMO1 (an acute myeloid leukemia cell line); P12-Ichikawa (a T-cell acute lymphoblastic leukemia); and SEM (a B-cell ALL). Each assay was screened using 3 different cell culture media: homemade human plasma-Like medium with 10% dialyzed fetal bovine serum (HPLM+ds); RPMI1640 with 10% untreated FBS and 5mM glucose (RPMI+s); and RPMI1640 with 10% dialyzed fetal bovine serum and 5 mM glucose (RPMI+ds).
PROTOCOL TABLE (as described by Inglese J, Shamu CE and Guy RK. 2007)
SEQUENCE No. (e.g., 1, 2, 3, etc.); […] (e.g., Cells, Incubation, Reagent, etc.); VALUE and DESCRIPTION.
1; Cells; 5 uL; white, solid bottom 1536-well Greiner assay plate.
2; Compounds; 23 nL; Kalypsis pin tool (Wako USA) equipped with a 1536-well pin head to transfer to the assay plates.
3; Incubation; 48 hours; 37C incubation.
4; Reagent; 3 uL; CellTiter Glo (Promega).
5; Incubation; 5 min, room temperature
6; Detection; Luminescence, Viewlux PerkinElmer.
NOTES (numbers refer to Sequence numbers above)
1. Briefly, 5 ul of cell reagent was dispensed using a Multidrop Combi Dispenser. The NOMO1 and SEM cells were plated at 500 cells/well and the P12-Ichikawa line at 1000 cells/well.
2. After seeding the cells, 23 nL of MIPE 4.1 library compounds (in DMSO) were added to each plate using a Kalypsys 1536 Pintool dispenser. Bortezomib at final concentration of […] and DMSO were added to each plate as positive and negative controls respectively. For each screen, MIPE 4.1 compounds were added over an eleven-point concentration range […] in 3-fold dilutions.
3. Each plate was covered with a stainless steel gasketed lid to prevent evaporation and incubated for 48 hour at 37C, 95% relative humidity, and 5% CO2.
4-5. Three microliter CellTilter-GloTM luminescent substrate mix (Promega) reagent was added to the assay plate and incubated at room temperature for 5 min.
6. The luminescence signal was measured using a ViewLux (PerkinElmer) multiplate reader with a 2 second exposure time per plate. Data for each compound were normalized as percent viability such that measurements for DMSO and the empty well controls in each plate were defined as 100% and 0%, respectively.
By viability is commonly meant a read-out of living cells in per cent, often relative to untreated cells. Take `C=CC[N+]1([C@H]2C[C@H]3[C@@H]4CC[C@H]5C[C@H](O)[C@@H](N6CCOCC6)C[C@]5(C)[C@@H]4CC[C@]3(C)[C@H]2OC(C)=O)CCCC1`: the “viability” value is 98.6%.
As for `C[C@H](NC(=O)[C@@H](O)c1cc(F)cc(F)c1)C(=O)N[C@@H]1C(=O)N(C)c2ccccc2-c2ccccc21`, the “viability” value was 87.8%.
For `CN(CCOc1ccc(CC2SC(=O)NC2=O)cc1)c1ccccn1` (stereo not given), the “viability” value is 91.9%.
`N#CC1(c2cccc(C(=O)Nc3cc(Oc4ccc5nc(NC(=O)C6CC6)sc5n4)ccc3F)c2Cl)CC1`: the Potency is 2.64 µM (active).
`Cc1cnc(CNC(=O)c2c(=O)c3ccc(N4CCCN(C)CC4)nc3n3c2sc2ccccc23)cn1`: the Potency was 10.2 µM (active).
Regarding `C[C@]12C=CC(=O)N[C@@H]1CC[C@H]1[C@H]3CC[C@@H](C(=O)Nc4cc(C(F)(F)F)ccc4C(F)(F)F)[C@@]3(C)CC[C@@H]12`, the “viability” value was 97.4%.
Regarding `COc1cc([C@@H](CC(=O)O)c2ccc(C)c(CN3C[C@@H](C)Oc4ccccc4S3(=O)=O)c2)cc2nnn(C)c12`, the Potency is 18.6 µM (active).
Regarding `C[C@@H](Oc1cc(-n2cnc3ccc(CN4CCN(C)CC4)cc32)sc1C(N)=O)c1ccccc1C(F)(F)F`, the Potency was 0.0332 µM (active).
With `COc1ccccc1OCCNCC(O)COc1cccc2[nH]c3ccccc3c12` (stereo not given), the “viability” value is 92.9%.
Same read-out and setting: the result for `Clc1ccc2c(c1)C(N1CCNCC1)=Nc1ccccc1O2` reads 99.1%; that for `CCOCC(O)COc1ccc(NC(=O)CC[S+](C)C)cc1` (stereo not given), 92.2%.
In the case of `Cc1cnc(NC(=O)Nc2cc(Br)c(C)cc2OC[C@@H]2CNCCO2)cn1`, the Potency is 13.2 µM (active).
With `CN(C)CC(=O)N1CCC(c2ccc(NC(=O)c3ncc(C#N)[nH]3)c(C3=CCCCC3)c2)CC1`, the “viability” value was 100%.
The same measure, in the same setting: the figure for `Cc1c(CCOc2ccc(C(=O)O)cc2)c2cc(Cl)ccc2n1C(c1ccccc1)c1ccccc1` is 90.3%; for `COc1ccc(-c2cc(=O)c3c(O)cc(O[C@@H]4O[C@H](CO[C@@H]5O[C@@H](C)[C@H](O)[C@@H](O)[C@@H]5O)[C@@H](O)[C@H](O)[C@@H]4O)cc3o2)cc1O` it is 106%; for `C[C@H]1[C@H](NC(=O)C(=NOC(C)(C)C(=O)O)c2csc(N)n2)C(=O)N1S(=O)(=O)O` it is 97.5%.
Still for that read-out and setting: the figure for `C[C@@H]1[C@H](C)CC[C@]2(C(=O)O)CC[C@]3(C)C(=CC[C@@H]4[C@@]5(C)CC[C@H](O)C(C)(C)[C@H]5CC[C@]43C)[C@@H]12` is 98.5% [at 92.2 µM]; for `CC(C)NCC(O)COc1ccc(CCOCC2CC2)cc1` (stereo not given) it is 110%; for `NC(=O)c1cccc(-c2cc(Nc3ccc(OC(F)(F)F)cc3)ncn2)c1` it is 81.9%.
On to `Cc1ccc(-c2cc(C(F)(F)F)nn2-c2ccc(S(N)(=O)=O)cc2)cc1`, for which the “viability” value is 95.9%.
Still for that read-out and setting: the figure for `N[C@H](CSC(c1ccccc1)(c1ccccc1)c1ccccc1)C(=O)O` is 106%.
Consider `CCN(CC)CCCCNc1nc2cc(Cl)c(Cl)cc2nc1-c1ccc(-c2cccs2)s1`, for which the Potency is 26.4 µM (active).
Take `c1cc(CN2CCCNCCNCCCNCC2)ccc1CN1CCCNCCNCCCNCC1`: the “viability” value is 105%.
On the same count and under the same terms, the result for `O=C(C=Cc1c(C(=O)O)[nH]c2cc(Cl)cc(Cl)c12)Nc1ccccc1` reads 101%.
For `Cc1cc(Nc2ncc(Cl)c(Nc3ccccc3S(=O)(=O)C(C)C)n2)c(OC(C)C)cc1C1CCNCC1`, the Potency was 23.4 µM (active).
On to `COc1cc2c(Nc3ccc(NC(=O)c4ccccc4)cc3)ncnc2cc1OCCCN1CCOCC1`, for which the Potency is 3.32 µM (active).
Take `CN[C@H]1[C@@H](O[C@@H]2[C@H](O[C@@H]3[C@@H](O)[C@@H](O)[C@@H](N=C(N)N)[C@@H](O)[C@@H]3N=C(N)N)O[C@H](C)[C@@]2(O)C=O)O[C@@H](CO)[C@@H](O)[C@H]1O`: the “viability” value is 112% [at 15.3 µM].
On the same count and under the same terms, the result for `O=C(O)CCC=CCC[C@@H]1[C@H](N2CCCCC2)[C@@H](O)C[C@@H]1OCc1ccc(-c2ccccc2)cc1` reads 97.4%; that for `CC(C)NCC(O)COc1ccc(COCCOC(C)C)cc1` (stereo not given), 106%.
As to `CC(C)C[C@H](NC(=O)[C@H](CCc1ccccc1)NC(=O)CN1CCOCC1)C(=O)N[C@@H](Cc1ccccc1)C(=O)N[C@@H](CC(C)C)C(=O)[C@@]1(C)CO1`, the Potency was 0.0235 µM (active).
As for `CCn1cc(C(=O)O)c(=O)c2cc(F)c(N3CCNCC3)nc21`, the “viability” value was 105%.
The same measure, in the same setting: the result for `N[C@@H](C(=O)N[C@@H]1C(=O)N2C(C(=O)O)=C(Cl)CS[C@H]12)c1ccccc1` reads 101%.
Turning to `c1cc(OCCN2CCCCC2)cc(-c2n[nH]c3ccc(-c4ncn[nH]4)cc23)c1`, the “viability” value was 101%.
As for `CN(C)Cc1ccc(-c2nc3cccc4c3n2CCNC4=O)cc1`, the “viability” value was 105%.
The same measure, in the same setting: the figure for `CC(C)C[C@@H](N)[C@H](O)C(=O)N[C@H](C(=O)N[C@H](C(=O)N[C@@H](CC(=O)O)C(=O)O)C(C)C)C(C)C` is 98.3%; for `C[C@@H]1[C@H](O)[C@@H](C)C=CC=CC=CC=CC=CC=CC=C[C@H](O[C@@H]2O[C@H](C)[C@H](O)[C@H](N)[C@@H]2O)C[C@@H]2O[C@](O)(C[C@@H](O)C[C@@H](O)[C@H](O)CC[C@@H](O)C[C@@H](O)CC(=O)O[C@H]1C)C[C@H](O)[C@@H]2C(=O)O` it is 103%.
Take `Clc1ccc(CCC(Cn2ccnc2)Sc2c(Cl)cccc2Cl)cc1` (stereo not given): the “viability” value was 76.1%.
Regarding `O=C(c1ccccc1)c1ccc2n1CCC2C(=O)O` (stereo not given), the Potency was 4.18 µM (active).
For `O=C(O)C1CCCN(CCC=C(c2ccccc2)c2ccccc2)C1` (stereo not given), the “viability” value was 97.2%.
On the same count and under the same terms, the figure for `CC1(C)SCCN(S(=O)(=O)c2ccc(OCC#CCO)cc2)[C@@H]1C(=O)NO` is 97.3%.

The values are drawn from PubChem BioAssay (NCATS).
